# Laboratory results: the supplement of paper PMC8728848
# The full list was thinned out, with the strongest signals kept by preference.
# B1: PX9961M-bvu-482-23-482 (Bacteroides vulgatus) (protein)
# chain: WLDLAPSTQVDTETSINVLSDIEFTLNGIYSTMQSSDAYSGRLVYYGDVTGDDMQAVSSTKRTGNYYRFNFTKDNGPSSHWSYLYSIIQNCNLILMNVDKLSIDEDETEYKNDLKGQALAIRGMALFDLTRIFGYPYLKDNGASLGVPIVKELSTIDSKPARNTVAECYTEIISDLKNSTELLSGDFNKGKVNRWAAMTLLSRVYLYKGEYNEALTMAENAIKGAEKEGYALWTNEEYPTAWGNDASASNPGEILFEIVNLTTDSPGKESMGYLNSYNGYDDMCITCSFYQLLKKDPKDVRLKILSFDKKYYAYVNKYQPQQGENITDANIPLIRLSEAYLNAAEAAVQTGDNAKAVKYLNSIVQRANPENSVEGKTLTLENVLDERRKELVAEGHRMYDVIRNGMTVKRIDVKDSDINKTKHNTAYMEYDWNFHKILLPIPKKEMDANPNMKQNPGYVD
# Assays:
# Assay in all cases: glycan array binding signal (z-score within array); higher = stronger binding
# Details in all cases: glycan notation: IUPAC condensed, linker removed
# Gal6S(b1-4)Glc6S = molecular target: Gal6S(b1-4)Glc6S
# In short: (§1)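 The Consortium for Functional Glycomics database supplied 3228 glycan arrays, of which those lacking an available protein sequence were dropped. The binding signal, a within-array Z-score, was averaged across arrays of the same protein sequence and across linkers. Negative scores can be read as non-binding.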
# Gal6S(b1-4)GlcNAc6S = molecular target: Gal6S(b1-4)GlcNAc6S
# In short: as §1
# GalNAc(b1-4)GlcNAc6S = molecular target: GalNAc(b1-4)GlcNAc6S
# In short: as §1
# [1] = molecular target: GlcNAc(a1-4)Gal(b1-4)GlcNAc
# In short: as §1
# [2] = molecular target: GlcNAc(a1-6)Gal(b1-4)GlcNAc
# In short: as §1
# GlcNAc(b1-3)Fuc = molecular target: GlcNAc(b1-3)Fuc
# In short: as §1
# GlcNAc(b1-3)Gal(b1-4)Glc = molecular target: GlcNAc(b1-3)Gal(b1-4)Glc
# In short: as §1
# [3] = molecular target: GlcNAc(b1-3)Gal(b1-4)GlcNAc(b1-2)[GlcNAc(b1-3)Gal(b1-4)GlcNAc(b1-6)]Man(a1-6)[GlcNAc(b1-3)Gal(b1-4)GlcNAc(b1-2)Man(a1-3)]Man(b1-4)GlcNAc(b1-4)GlcNAc
# In short: as §1
# [4] = molecular target: GlcNAc(b1-3)Gal(b1-4)GlcNAc(b1-3)Gal(b1-4)GlcNAc(b1-2)Man(a1-3)[GlcNAc(b1-3)Gal(b1-4)GlcNAc(b1-3)Gal(b1-4)GlcNAc(b1-2)Man(a1-6)]Man(b1-4)GlcNAc(b1-4)[Fuc(a1-6)]GlcNAc
# In short: as §1
# [5] = molecular target: GlcNAc(b1-3)Gal(b1-4)GlcNAc(b1-3)Gal(b1-4)GlcNAc(b1-3)Gal(b1-4)GlcNAc(b1-2)[GlcNAc(b1-3)Gal(b1-4)GlcNAc(b1-3)Gal(b1-4)GlcNAc(b1-3)Gal(b1-4)GlcNAc(b1-6)]Man(a1-6)[GlcNAc(b1-3)Gal(b1-4)GlcNAc(b1-3)Gal(b1-4)GlcNAc(b1-3)Gal(b1-4)GlcNAc(b1-2)Man(a1-3)]Man(b1-4)GlcNAc(b1-4)[Fuc(a1-6)]GlcNAc
# In short: as §1
# [6] = molecular target: GlcNAc(b1-3)Gal(b1-4)GlcNAc(b1-3)Gal(b1-4)GlcNAc(b1-3)Gal(b1-4)GlcNAc(b1-3)Gal(b1-4)GlcNAc(b1-2)[GlcNAc(b1-3)Gal(b1-4)GlcNAc(b1-3)Gal(b1-4)GlcNAc(b1-3)Gal(b1-4)GlcNAc(b1-3)Gal(b1-4)GlcNAc(b1-6)]Man(a1-6)[GlcNAc(b1-3)Gal(b1-4)GlcNAc(b1-3)Gal(b1-4)GlcNAc(b1-3)Gal(b1-4)GlcNAc(b1-3)Gal(b1-4)GlcNAc(b1-2)Man(a1-3)]Man(b1-4)GlcNAc(b1-4)[Fuc(a1-6)]GlcNAc
# In short: as §1
# [7] = molecular target: GlcNAc(b1-3)Gal(b1-4)GlcNAc(b1-6)[GlcNAc(b1-3)Gal(b1-3)]GalNAc
# In short: as §1
# [8] = molecular target: Man(a1-2)Man(a1-2)Man(a1-6)[Man(a1-3)]Man
# In short: as §1
# [9] = molecular target: Man(a1-3)[Man(a1-6)]Man(a1-6)[Man(a1-3)]Man
# In short: as §1
# Neu5Ac(a2-3)Gal = molecular target: Neu5Ac(a2-3)Gal
# In short: as §1
# [10] = molecular target: Neu5Ac(a2-3)Gal(b1-3)GalNAc(b1-4)[Neu5Ac(a2-8)Neu5Ac(a2-3)]Gal(b1-4)Glc
# In short: as §1
# [11] = molecular target: Neu5Ac(a2-3)Gal(b1-3)GlcNAc(b1-2)Man
# In short: as §1
# [12] = molecular target: Neu5Ac(a2-3)Gal(b1-4)GlcNAc(b1-3)Gal(b1-4)GlcNAc(b1-3)GalNAc
# In short: as §1
# [13] = molecular target: Neu5Ac(a2-3)Gal(b1-4)GlcNAc(b1-3)GalNAc
# In short: as §1
# [14] = molecular target: Neu5Ac(a2-3)Gal(b1-4)[Fuc(a1-3)]GlcNAc
# In short: as §1
# [15] = molecular target: Neu5Ac(a2-6)Gal(b1-4)GlcNAc
# In short: as §1
# [16] = molecular target: Neu5Ac(a2-6)Gal(b1-4)GlcNAc(b1-2)Man(a1-3)Man(b1-4)GlcNAc(b1-4)GlcNAc
# In short: as §1
# [17] = molecular target: Neu5Ac(a2-6)Gal(b1-4)GlcNAc(b1-2)Man(a1-6)[Man(a1-3)]Man(b1-4)GlcNAc(b1-4)GlcNAc
# In short: as §1
# [18] = molecular target: Neu5Ac(a2-6)Gal(b1-4)GlcNAc(b1-3)GalNAc
# In short: as §1
# [19] = molecular target: Neu5Ac(a2-8)Neu5Ac(a2-3)[Gal(b1-3)GalNAc(b1-4)]Gal(b1-4)Glc
# In short: as §1
# [20] = molecular target: Neu5Ac(a2-8)Neu5Gc(a2-3)Gal(b1-4)GlcNAc
# In short: as §1
# Neu5Ac(b2-6)GalNAc = molecular target: Neu5Ac(b2-6)GalNAc
# In short: as §1
binder,measurement,setting,value
B1,glycan array binding signal (z-score),Gal6S(b1-4)Glc6S,-0.529
same,glycan array binding signal (z-score),Gal6S(b1-4)GlcNAc6S,-0.084
same,glycan array binding signal (z-score),GalNAc(b1-4)GlcNAc6S,-0.209
same,glycan array binding signal (z-score),[1],-0.43
same,glycan array binding signal (z-score),[2],-0.826
same,glycan array binding signal (z-score),GlcNAc(b1-3)Fuc,0.451
same,glycan array binding signal (z-score),GlcNAc(b1-3)Gal(b1-4)Glc,-0.369
same,glycan array binding signal (z-score),[3],-0.33
same,glycan array binding signal (z-score),[4],0.761
same,glycan array binding signal (z-score),[5],1.99
same,glycan array binding signal (z-score),[6],1.58
same,glycan array binding signal (z-score),[7],0.464
same,glycan array binding signal (z-score),[8],0.455
same,glycan array binding signal (z-score),[9],2.74
same,glycan array binding signal (z-score),Neu5Ac(a2-3)Gal,-0.037
same,glycan array binding signal (z-score),[10],0.996
same,glycan array binding signal (z-score),[11],0.535
same,glycan array binding signal (z-score),[12],-0.629
same,glycan array binding signal (z-score),[13],0.638
same,glycan array binding signal (z-score),[14],-0.48
same,glycan array binding signal (z-score),[15],0.329
same,glycan array binding signal (z-score),[16],-0.834
same,glycan array binding signal (z-score),[17],0.152
same,glycan array binding signal (z-score),[18],-0.573
same,glycan array binding signal (z-score),[19],-0.531
same,glycan array binding signal (z-score),[20],18
same,glycan array binding signal (z-score),Neu5Ac(b2-6)GalNAc,-0.083
